Assay results published in PubChem BioAssay (Tox21).
Activity calls are given as the source filed them. Unless noted, calls come from the whole dose curve; as a rule, active = well fitted curve in the direction sought with a large enough effect in the repeat runs; inconclusive = weak or mixed curves; inactive = no such curve, though single readings can be large; an effect the other way counts as inactive or inconclusive.

How the values were obtained:
[1] = qHTS assay to identify small molecule antagonists of the thyroid receptor (TR) signaling pathway - cell viability counter screen (AID 743064); note: nearly all actives have a fitted effect of over 50% in size; note: potency is the fitted concentration of half-maximal effect
Outline: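 In-well cytotoxicity read by CellTiter-Fluor (30 min, 37 C) following 23.5 h exposure of GH3 cells bearing a TRE-luciferase sensor. Compounds were added alongside 1 nM (final) T3 to drive TR transactivation.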

[2] = qHTS assay to identify small molecule antagonists of the thyroid receptor (TR) signaling pathway (AID 743065); note: nearly all actives have a fitted effect of over 55% in size; note: potency is the fitted concentration of half-maximal effect
Outline: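 GH3.TRE-Luc rat pituitary cells carrying two TR response elements driving luciferase were plated for 4 h, given compound plus 1 nM T3 (final), and incubated 23.5 h at 37 C. ONE-Glo luminescence measured reporter inhibition; CellTiter-Fluor fluorescence tracked cytotoxicity.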

[3] = tested on: thyroid hormone receptor (rat, GH3 cells); assay: qHTS assay to identify small molecule agonists of the thyroid receptor (TR) signaling pathway (AID 743066; calls by dose curve; note: % is set by controls: 0 for no effect and ±100 for the full control effect)
[4] = target: Estrogen receptor (Homo sapiens) (UniProt P03372); assay: qHTS assay to identify small molecule antagonists of the estrogen receptor alpha (ER-alpha) signaling pathway (AID 743069; active = well fitted curve in the direction sought with a large enough effect in the signal ratio in the repeat runs, not every such curve was filed as active; inconclusive = weak or mixed curves, or effect the other way; inactive = no such curve, though single readings can be large or run the other way; the % refers to the signal ratio; note: potency is the fitted concentration of half-maximal effect)
Outline: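 HEK293 cells stably carrying an ER-alpha-UAS-bla beta-lactamase reporter were pre-cultured overnight in 2% charcoal-stripped FBS medium. Test compounds in DMSO were added together with 17beta-estradiol for 18 hr at 37C. Read-out was fluorescence after 2 hr with LiveBLAzer B/G FRET substrate at room temperature.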

[5] = target: Estrogen receptor (Homo sapiens) (UniProt P03372); assay: qHTS assay to identify small molecule agonists of the estrogen receptor alpha (ER-alpha) signaling pathway (AID 743075; calls by dose curve; note: potency is the fitted concentration of half-maximal effect); details: HEK293 ER-alpha-UAS-bla, beta-lactamase FRET ratio, 18 h; activation: at 70.1 µM (top of the series)
[6] = target: Estrogen receptor (Homo sapiens) (UniProt P03372); assay: qHTS assay to identify small molecule agonists of the estrogen receptor alpha (ER-alpha) signaling pathway using the BG1 cell line (AID 743079); details: BG1Luc4E2 cells, ERE-luciferase agonist, 22 h; note: nearly all actives have a fitted effect of over 20% in size; note: potency is the fitted concentration of half-maximal effect
[7] = qHTS assay to identify small molecule antagonists of the estrogen receptor alpha (ER-alpha) signaling pathway using the BG1 cell line (AID 743080; calls by dose curve;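 note: BG1 cells stimulated with 17beta-estradiol alongside compound; nearly all actives have a fitted effect of over 25% in size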; note: potency is the fitted concentration of half-maximal effect)
Outline: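 Quantitative HTS on the Tox21 10K library: BG1 cells with endogenous ER-alpha and ERE-luciferase reporter, 17beta-estradiol stimulation, 21.5 h compound exposure, luminescence endpoint with parallel fluorescence cytotoxicity counter-read.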

[8] = qHTS assay to identify small molecule antagonists of the estrogen receptor alpha (ER-alpha) signaling pathway using the BG1 cell line - cell viability counter screen (AID 743081);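 note: compound given together with 17beta-estradiol as the ER stimulus; nearly all actives have a fitted effect of over 45% in size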; note: potency is the fitted concentration of half-maximal effect
[9] = target: Aryl hydrocarbon receptor (Homo sapiens) (UniProt P35869); assay: qHTS assay to identify small molecule that activate the aryl hydrocarbon receptor (AhR) signaling pathway (AID 743085); note: nearly all actives have a fitted effect of over 15% in size; note: potency is the fitted concentration of half-maximal effect
Outline: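 Luminescence (ONE-Glo) from a dioxin-responsive-element luciferase reporter in HG2L7.5c1 HepG2 cells after 24 hr compound exposure at 37C; viability measured by CellTiter-Fluor fluorescence beforehand.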

[10] = qHTS assay to identify small molecule that activate the aryl hydrocarbon receptor (AhR) signaling pathway - cell viability counter screen (AID 743086); note: nearly all actives have a fitted effect of over 45% in size; note: potency is the fitted concentration of half-maximal effect
Outline: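 HepG2-AhR-luc (HG2L7.5c1) cells, 4000/well, were preincubated 5 h at 37C, exposed to compound in qHTS format for 24 hr at 37C, then given CellTiter-Fluor for 30 min; viability was read as fluorescence in the reporter wells.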

[11] = qHTS assay for small molecule agonists of the antioxidant response element (ARE) signaling pathway - cell viability counter screen (AID 743203; calls by dose curve; note: % is set by controls: 0 for no effect and ±100 for the full control effect; nearly all actives have a fitted effect of over 55% in size)
Outline: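 Compounds in DMSO were pinned onto ARE-bla HepG2 cells plated 5 hrs earlier at 2,000 cells/well. Sixteen hours later at 37C/5% CO2, CellTiter-Glo was added and luminescence measured after 30 min at room temperature.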

[12] = qHTS assay for small molecule activators of the heat shock response signaling pathway - cell viability counter screen (AID 743209); note: nearly all actives have a fitted effect of over 50% in size; note: potency is the fitted concentration of half-maximal effect
Outline: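 Counter screen for cytotoxicity in HeLa HSE-bla reporter cells. Treatment was 5 h at 37 C; viability was detected by luminescent ATP assay (CellTiter-Glo) in the same wells as the beta-lactamase read.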

Aromatase (Homo sapiens) = Aromatase (Homo sapiens) (UniProt P11511); assay: qHTS assay to identify aromatase inhibitors (AID 743083); note: nearly all actives have a fitted effect of over 55% in size; note: potency is the fitted concentration of half-maximal effect
[13] = qHTS assay to identify aromatase inhibitors - cell viability counter screen (AID 743084);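 note: cells stimulated with testosterone during compound exposure; nearly all actives have a fitted effect of over 55% in size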; note: potency is the fitted concentration of half-maximal effect
[14] = qHTS assay to identify small molecule antagonists of the peroxisome proliferator-activated receptor gamma (PPARg) signaling pathway - cell viability counter screen (AID 743194); note: nearly all actives have a fitted effect of over 55% in size; note: potency is the fitted concentration of half-maximal effect
Outline: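 PPARg-UAS-bla HEK293H cells were plated, rested 5 h at 37 C, then treated with compounds plus rosiglitazone (50 nM final) for 17 h at 37 C; viability was then read by CellTiter-Glo luminescence after 30 min at room temperature.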

[15] = qHTS assay for small molecule activators of the heat shock response signaling pathway (AID 743210; active = well fitted activation curve with a large enough effect in the signal ratio in the repeat runs, with a control signal flat, not every such curve was filed as active; inconclusive = weak or mixed curves; the % refers to the signal ratio; note: % is set by controls: 0 for no effect and ±100 for the full control effect)
Outline: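 HSE-bla HeLa cells (beta-lactamase reporter under heat shock response elements) were exposed to compounds for 5 h at 37 C, then loaded with LiveBLAzer B/G FRET substrate for 2.5 h at room temperature before fluorescence reading.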

[16] = qHTS assay to identify small molecule antagonists of the estrogen receptor alpha (ER-alpha) signaling pathway - cell viability counter screen (AID 743074; calls by dose curve; note: nearly all actives have a fitted effect of over 45% in size; note: potency is the fitted concentration of half-maximal effect)
[17] = target: Peroxisome proliferator-activated receptor gamma (Homo sapiens) (UniProt P37231); assay: qHTS assay to identify small molecule agonists of the peroxisome proliferator-activated receptor gamma (PPARg) signaling pathway (AID 743094; active = well fitted activation curve with a large enough effect in the signal ratio in the repeat runs, not every such curve was filed as active; inconclusive = weak or mixed curves, or effect the other way; inactive = no such curve, though single readings can be large or run the other way; the % refers to the signal ratio; note: % is set by controls: 0 for no effect and ±100 for the full control effect)
Outline: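 Following 5 h plating at 37C, PPARg-bla HEK293H cells receive compound or DMSO for 17 h; fluorescence intensity is recorded after LiveBLAzer B/G loading for 1 h at room temperature.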

[18] = qHTS assay for small molecule agonists of the antioxidant response element (ARE) signaling pathway (AID 743202; active = well fitted activation curve with a large enough effect in the signal ratio in the repeat runs, not every such curve was filed as active; inconclusive = weak or mixed curves, or effect the other way; inactive = no such curve, though single readings can be large or run the other way; the % refers to the signal ratio; note: % is set by controls: 0 for no effect and ±100 for the full control effect)
Outline: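 Read-out: LiveBLAzer B/G FRET substrate fluorescence after 2 h at room temperature, following 16 h compound treatment at 37 C of HepG2 cells carrying an ARE-driven beta-lactamase reporter.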

Aryl hydrocarbon receptor (Homo sapiens), sequence (P35869 whole entry, looked up): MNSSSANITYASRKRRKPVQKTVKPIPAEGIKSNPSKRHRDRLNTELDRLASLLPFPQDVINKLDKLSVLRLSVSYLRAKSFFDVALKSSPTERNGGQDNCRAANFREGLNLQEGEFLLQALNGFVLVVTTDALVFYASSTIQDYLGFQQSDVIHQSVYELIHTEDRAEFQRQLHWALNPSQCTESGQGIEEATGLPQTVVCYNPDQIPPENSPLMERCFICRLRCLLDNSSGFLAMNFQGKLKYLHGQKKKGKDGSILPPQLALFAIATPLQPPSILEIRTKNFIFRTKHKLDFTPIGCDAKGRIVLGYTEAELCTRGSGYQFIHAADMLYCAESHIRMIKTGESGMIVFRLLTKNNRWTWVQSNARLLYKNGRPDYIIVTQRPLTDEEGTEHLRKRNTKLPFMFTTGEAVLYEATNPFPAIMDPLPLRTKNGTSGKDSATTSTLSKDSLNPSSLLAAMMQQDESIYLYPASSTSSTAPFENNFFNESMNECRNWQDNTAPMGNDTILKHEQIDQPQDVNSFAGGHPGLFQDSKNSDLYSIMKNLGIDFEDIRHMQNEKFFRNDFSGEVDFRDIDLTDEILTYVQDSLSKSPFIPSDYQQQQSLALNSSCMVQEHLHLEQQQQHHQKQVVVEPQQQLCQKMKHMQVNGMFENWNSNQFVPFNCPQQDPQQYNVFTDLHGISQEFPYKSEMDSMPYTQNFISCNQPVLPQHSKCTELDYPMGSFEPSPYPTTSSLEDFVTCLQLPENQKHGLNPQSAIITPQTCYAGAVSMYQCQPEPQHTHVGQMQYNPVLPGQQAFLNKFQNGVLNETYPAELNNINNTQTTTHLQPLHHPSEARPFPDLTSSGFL
Estrogen receptor (Homo sapiens), sequence (P03372 whole entry, looked up): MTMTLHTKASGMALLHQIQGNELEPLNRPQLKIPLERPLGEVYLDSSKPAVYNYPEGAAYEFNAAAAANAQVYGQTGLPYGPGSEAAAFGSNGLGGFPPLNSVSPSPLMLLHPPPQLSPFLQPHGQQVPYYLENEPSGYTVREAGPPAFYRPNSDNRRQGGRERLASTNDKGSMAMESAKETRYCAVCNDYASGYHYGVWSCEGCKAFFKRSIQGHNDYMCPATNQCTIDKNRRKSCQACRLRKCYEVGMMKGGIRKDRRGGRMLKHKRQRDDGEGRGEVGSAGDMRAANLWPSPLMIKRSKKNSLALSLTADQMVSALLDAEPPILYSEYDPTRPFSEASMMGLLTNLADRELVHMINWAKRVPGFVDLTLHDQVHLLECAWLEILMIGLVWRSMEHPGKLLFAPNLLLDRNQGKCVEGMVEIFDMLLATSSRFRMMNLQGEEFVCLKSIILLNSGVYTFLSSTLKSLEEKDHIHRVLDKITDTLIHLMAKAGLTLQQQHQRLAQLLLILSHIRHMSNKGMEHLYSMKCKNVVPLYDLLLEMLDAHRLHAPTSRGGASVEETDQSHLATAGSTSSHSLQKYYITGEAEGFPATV
Aromatase (Homo sapiens), sequence (P11511 whole entry, looked up): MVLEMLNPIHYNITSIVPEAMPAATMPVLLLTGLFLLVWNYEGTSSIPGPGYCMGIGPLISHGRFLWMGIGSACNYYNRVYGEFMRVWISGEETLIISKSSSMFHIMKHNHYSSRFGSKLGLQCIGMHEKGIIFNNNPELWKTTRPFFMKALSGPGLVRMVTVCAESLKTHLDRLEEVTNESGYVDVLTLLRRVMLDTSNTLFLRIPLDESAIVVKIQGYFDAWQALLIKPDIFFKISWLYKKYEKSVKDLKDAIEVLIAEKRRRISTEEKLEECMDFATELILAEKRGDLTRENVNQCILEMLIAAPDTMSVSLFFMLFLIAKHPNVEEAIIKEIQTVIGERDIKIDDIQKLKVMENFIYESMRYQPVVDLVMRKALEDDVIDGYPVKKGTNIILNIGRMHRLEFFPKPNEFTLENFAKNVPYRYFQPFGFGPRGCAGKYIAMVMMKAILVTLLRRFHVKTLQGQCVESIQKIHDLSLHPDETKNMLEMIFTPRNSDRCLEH
Peroxisome proliferator-activated receptor gamma (Homo sapiens), sequence (P37231 whole entry, looked up): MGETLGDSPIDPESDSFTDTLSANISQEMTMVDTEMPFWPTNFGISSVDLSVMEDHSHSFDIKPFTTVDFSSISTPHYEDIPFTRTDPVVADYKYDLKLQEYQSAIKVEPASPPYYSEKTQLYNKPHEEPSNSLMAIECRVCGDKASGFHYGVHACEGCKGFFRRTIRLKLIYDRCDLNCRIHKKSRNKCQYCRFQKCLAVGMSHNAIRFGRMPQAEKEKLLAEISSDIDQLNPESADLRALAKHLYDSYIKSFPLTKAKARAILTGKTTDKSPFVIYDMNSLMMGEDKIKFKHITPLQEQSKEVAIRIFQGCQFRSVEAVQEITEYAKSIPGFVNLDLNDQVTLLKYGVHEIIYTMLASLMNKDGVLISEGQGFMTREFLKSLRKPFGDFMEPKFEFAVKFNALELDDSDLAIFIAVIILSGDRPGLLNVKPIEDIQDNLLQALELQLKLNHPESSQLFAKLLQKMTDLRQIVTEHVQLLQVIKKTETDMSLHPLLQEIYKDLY

O=CC=C(c1ccccc1)c1ccccc1
active: Potency [1] 34.7 µM | Potency [2] 13.8 µM | Potency [4] 27.8 µM [inconclusive] | Potency [7] 69.1 µM
inactive: Potency [3] | Potency [5] | activation ([6]; at 95 µM (top of the series)) -5.89% | Potency [8] | Potency [9] | Potency [10] | Potency [11] | Potency [12]

Oc1ccc(N=Nc2ccccc2)cc1
active: Potency [1] 49.2 µM | Potency [2] 61.9 µM | Potency [4] 39.4 µM [inconclusive] | Potency [5] 49.6 µM [inconclusive] | Potency [6] 6.19 µM | Potency [13] 31 µM | Potency [9] 61.9 µM
inactive: Potency [3] | Potency (Aromatase (Homo sapiens)) | Potency [14] | Potency [11] | Potency [12] | Potency [15]

Cc1cccc2c1cc1ccc3cccc4ccc2c1c34
inactive: Potency [1] | Potency [2] | Potency [3] | Potency [16] | activation ([6]; at 95 µM (top of the series)) 15.8% | Potency [7] | Potency (Aromatase (Homo sapiens)) | Potency [14] | Potency [11] | Potency [12]
active: Potency [9] 0.558 µM

CCC(C)Nc1ccc(NC(C)CC)cc1 (stereo not drawn)
active: Potency [1] 14 µM | Potency [2] 14 µM | Potency [4] 22.3 µM [inconclusive] | Potency [16] 25 µM | Potency [8] 24.8 µM | Potency (Aromatase (Homo sapiens)) 3.93 µM | Potency [13] 8.8 µM | Potency [10] 55.5 µM | Potency [14] 12.5 µM | Potency [12] 22.3 µM
inactive: Potency [3]

CCCCCCCCCCC=O
inactive: Potency [1] | Potency [2] | Potency [3] | Potency [16] | Potency [8] | Potency (Aromatase (Homo sapiens)) | Potency [13] | Potency [9] | Potency [10] | Potency [17] | Potency [14] | Potency [18] | Potency [11] | Potency [12] | Potency [15]

O=C(O)c1ccc(Cl)c(Cl)c1
inactive: Potency [1] | Potency [2] | Potency [3] | Potency [16] | Potency [5] | activation ([6]; at 70.3 µM (top of the series)) -5.68% | Potency [7] | Potency [8] | Potency (Aromatase (Homo sapiens)) | Potency [13] | Potency [9] | Potency [10] | Potency [17] | Potency [11] | Potency [12] | Potency [15]
